In PubChem BioAssay (NCATS) one finds Potency and outcome data, which are given here for 41 compounds.

Experiment [1] in a line: qHTS to identify inhibitors of the type 1 interferon - major histocompatibility complex class I in skeletal muscle: primary screen against the NCATS Pharmaceutical Collection (AID 1347407).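 Note: luminescence of HiBiT knocked into endogenous HLA-B as interferon-induced MHC class I level.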 Summed up:
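A qHTS format is used: 8-point, 1:5 compound series with 46 uM top final concentration, applied alongside 4 ng/ml IFN-beta to HLA-B*08:01-HiBiT knock-in myoblasts. Luminescence is measured after 24 h treatment.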

In experiment [2] the target is Protein phosphatase 1D (Homo sapiens) (UniProt O15297). The experiment is described as follows: RapidFire Mass Spectrometry qHTS Assay for Modulators of WT P53-Induced Phosphatase 1 (WIP1) (AID 1347424).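 Note: amount of dephosphorylated VEPPL-S-QETFS peptide product formed by WIP1.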 Note: potency is the fitted concentration of half-maximal effect. Summed up: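 WIP1 (10 nM final) was preincubated 1 h at room temperature with compounds in Tris-HCl pH 7.5, 30 mM MgCl2, TCEP, EGTA, BSA; 2 uM VEPPL-pS-QETFS phosphopeptide was added for 5 min, quenched with formic acid, and dephosphorylated product quantified by RapidFire MS.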
Protein phosphatase 1D (Homo sapiens), sequence (O15297 whole entry, looked up): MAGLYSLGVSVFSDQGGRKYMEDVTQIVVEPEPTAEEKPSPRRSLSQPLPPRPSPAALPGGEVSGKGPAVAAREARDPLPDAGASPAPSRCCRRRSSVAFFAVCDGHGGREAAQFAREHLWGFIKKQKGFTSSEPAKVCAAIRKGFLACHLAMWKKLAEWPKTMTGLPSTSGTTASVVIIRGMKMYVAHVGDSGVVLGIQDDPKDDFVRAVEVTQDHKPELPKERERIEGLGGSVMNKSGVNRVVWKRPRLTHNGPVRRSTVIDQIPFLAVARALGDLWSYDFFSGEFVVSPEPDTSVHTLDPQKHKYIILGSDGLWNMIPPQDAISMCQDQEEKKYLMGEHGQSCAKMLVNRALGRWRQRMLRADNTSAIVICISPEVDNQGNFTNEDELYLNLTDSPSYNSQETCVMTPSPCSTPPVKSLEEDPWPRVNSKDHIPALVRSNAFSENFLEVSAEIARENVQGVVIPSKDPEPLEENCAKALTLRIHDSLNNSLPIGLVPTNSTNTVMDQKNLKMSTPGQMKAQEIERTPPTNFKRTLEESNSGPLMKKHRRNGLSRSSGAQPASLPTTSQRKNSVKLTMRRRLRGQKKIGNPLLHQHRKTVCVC
A general note: Quantitative high-throughput screening tests each substance at several concentrations.

Experiment [3] shares this target. The experiment is described as follows: Rhodamine-PBP qHTS Assay for Modulators of WT P53-Induced Phosphatase 1 (WIP1) (AID 1347425). The essentials: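 5 nM WIP1 + 10 uM Rh-PBP, 50 mM Tris pH 7.5, 30 mM MgCl2, 1 mM TCEP, 0.1 mM EGTA, BSA; cpds pinned, 1 hr RT; + 10 uM phosphopeptide; fluorescence 1-min reads x 11 min; delta = f1 - f0.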
Experiment [4] is described as follows: Primary qHTS for inhibitors of La Crosse Virus (LACV) - induced cell death in SH-SY5Y cells (AID 1508616).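 Note: top concentration of the series differs between compounds; higher means more rescue of cells from virus-induced death.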 Summed up: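 Readout was luminescence from ATPLite 1step added after a 6-day LACV infection (0.01 MOI) of SH-SY5Y cells that had received pin-transferred compound 24 hr after seeding.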
The target of experiment [5] is Calcium and integrin-binding protein 1 (Homo sapiens) (UniProt Q99828). The experiment is described as follows: Confirmatory qHTS for Identification of Calcium Integrin Binding Protein 1 (CIB1) Competitor (AID 1508617). Note: nearly all actives have a fitted effect of over 65% in size. Note: potency is the fitted concentration of half-maximal effect. The essentials:
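Confirmatory qHTS measures displacement of a FITC-alphaIIb peptide (100 nM) from CIB1-GST (1 uM) by fluorescence polarization. Calcium-containing HEPES buffer, pH 7.4; two 15 min room-temperature incubations.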

Structures are written as SMILES. Results filed as inconclusive are left out. Where a call stands in place of a potency, no number is given. Active and inactive are the calls of the source. Calls come from the whole dose curve; as a rule, active = well fitted curve in the direction sought with a large enough effect; inconclusive = small, poorly fitted or top-dose-only effect, or another doubt; inactive = no such curve, though single readings can be large; an effect the other way counts as inactive or inconclusive.

Calcium and integrin-binding protein 1 (Homo sapiens), sequence (Q99828 whole entry, looked up): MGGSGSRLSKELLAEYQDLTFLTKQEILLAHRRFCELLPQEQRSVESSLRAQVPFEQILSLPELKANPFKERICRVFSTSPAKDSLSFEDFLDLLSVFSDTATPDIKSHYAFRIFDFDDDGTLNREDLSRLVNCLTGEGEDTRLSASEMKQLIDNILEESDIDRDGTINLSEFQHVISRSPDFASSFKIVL

Take `COC(=O)c1cc(Cl)ccc1NS(=O)(=O)C(F)(F)F`: the Potency entry in experiment [1], in experiment [2] and in experiment [5] was “inactive” throughout. Also, the compound was classed as inactive in experiment [3] and in experiment [4].
In the case of `CC(C)OC(=O)c1cc2c(OCC(O)CNC(C)(C)C)cccc2[nH]1` (centres undefined), the Potency entry in experiment [1] and in experiment [2] was “inactive” throughout. The compound was called inactive in experiment [3] and in experiment [4].
`CC(C)Cc1ccc(C(C)C(=O)OCc2ccccn2)cc1` (centres undefined): the Potency entry in experiment [1] and in experiment [2] was “inactive” each time. In addition, the result in experiment [4] was inactive.
On to `N#CSCC(=O)O`, for which the Potency result in experiment [1] and in experiment [2] was “inactive” each time. For the same compound, in experiment [4], the outcome was inactive.
On to `Nc1cc(C(F)(F)F)ccc1S`, for which the Potency entry in experiment [1] and in experiment [2] was “inactive” throughout. Further, the compound was classed as inactive in experiment [3] and in experiment [4]. The Potency in experiment [5] was 22.4 µM (active).
In the case of `CC(=O)O[C@@H]1C(=O)O[C@@H]2[C@H]1OC(=O)[C@@H]2OC(C)=O`, the Potency result in experiment [1] and in experiment [2] was “inactive” throughout. The compound was classed as inactive in experiment [3] and in experiment [4].
As for `Nc1ccc(C(=O)OCC(O)CO)cc1` (centres undefined), the Potency result in experiment [1] and in experiment [2] was “inactive” each time. Moreover, the compound was classed as inactive in experiment [4].
In the case of `NC(=O)NS(=O)(=O)c1ccc(Cl)cc1`, the Potency entry in experiment [1] and in experiment [2] was “inactive” each time. The compound was called inactive in experiment [3] and in experiment [4].
In the case of `O=C(O)c1cn(C2CC2)c2cc(Cl)c(F)cc2c1=O`, the Potency result in experiment [1] and in experiment [2] was “inactive” in each case. Besides, the compound was classed as inactive in experiment [4].
`Cc1cc(C(C)(C)C)c(O)c(C(C)(C)C)c1`: the Potency entry in experiment [1] and in experiment [2] was “inactive” throughout. In addition, the call in experiment [3] and in experiment [4] was inactive.
With `CC(C)(Oc1ccc(Cl)cc1)C(=O)OCCCOC(=O)C(C)(C)Oc1ccc(Cl)cc1`, the Potency result in experiment [1] and in experiment [2] was “inactive” in each case. Besides, in experiment [4], the outcome was inactive.
In the case of `Cc1ccc(C(=O)C(=O)O)cc1C`, the Potency result in experiment [1] and in experiment [2] was “inactive” in each case. Also, the compound was called inactive in experiment [3] and in experiment [4].
For `Cc1onc(-c2ccccc2)c1C(=O)Cl`, the Potency entry in experiment [1] and in experiment [2] was “inactive” in each case. In addition, the outcome in experiment [3] and in experiment [4] was inactive.
Take `Cc1ccc(CCn2c3c(c4cc(Cl)ccc42)CN(C)CC3)cn1`: the Potency entry in experiment [1] and in experiment [2] was “inactive” in each case. The compound was classed as inactive in experiment [4].
As to `CN1CCC(N(Cc2cccs2)c2ccccc2)CC1`, the Potency result in experiment [1], in experiment [2] and in experiment [5] was “inactive” each time. Further, the outcome in experiment [3] was inactive.
On to `O=c1[nH]c2ccccc2c(=O)n1CCCl`, for which the Potency entry in experiment [1] and in experiment [2] was “inactive” throughout. The call in experiment [4] was inactive.
In the case of `O=[N+]([O-])c1ccc(O)c2ncccc12`, the Potency entry in experiment [1], in experiment [2] and in experiment [5] was “inactive” throughout. In addition, the outcome in experiment [3] was inactive.
For the compound `CCOC(=O)Oc1ccc(CCNC(=O)[C@H](CCSC)NC(C)=O)cc1OC(=O)OCC`, the Potency result in experiment [1] and in experiment [2] was “inactive” each time. Besides, in experiment [4], the compound was called inactive.
For `CCCCCOc1ccc(C2SC(=O)NC2=O)cc1OCC` (centres undefined), in experiment [1], the Potency result is “inactive”. Also, the Potency in experiment [2] is 2.51 µM (active). Moreover, the compound was classed as inactive in experiment [4].
For the compound `COC(=O)[C@H]1[C@H]2C[C@@H]3c4[nH]c5cc(OC)ccc5c4CCN3C[C@H]2C[C@@H](OC(=O)/C=C/c2ccc(O)c(OC)c2)[C@@H]1OC`, in experiment [1], the Potency entry was “inactive”. Also, the result in experiment [3] and in experiment [4] was inactive.
Turning to `N[C@@H](Cc1cc(I)c(O)c(I)c1)C(=O)O`, the Potency result in experiment [1] is “inactive”. The Potency in experiment [2] was 20 µM (active). The outcome in experiment [4] was inactive.
Regarding `CCOC(=O)OCC/C(SC(=O)OCC)=C(\C)N(C=O)Cc1cnc(C)nc1N`, the Potency result in experiment [1] is “inactive”. In experiment [3], the compound was called inactive.
For the compound `C/C=C(/C(=C/C)c1ccc(OC(C)=O)cc1)c1ccc(OC(C)=O)cc1`, the Potency result in experiment [1] and in experiment [2] was “inactive” in each case. Also, the compound was classed as inactive in experiment [4].
Consider `CCCCC/C=C\C/C=C\CCCCCCCC(=O)NC(C)c1ccccc1` (centres undefined), for which the Potency result in experiment [1] was “inactive”. In addition, the compound was classed as inactive in experiment [3] and in experiment [4].
In the case of `C#Cc1ccc(-c2ccccc2F)cc1`, in experiment [1], the Potency entry was “inactive”. In addition, the call in experiment [3] and in experiment [4] was inactive.
On to `CN(C)CCCOC1(Cc2ccccc2)CCCCCC1`, for which, in experiment [1], the Potency result was “inactive”. Also, the result in experiment [3] and in experiment [4] was inactive.
With `CC(=O)N[C@@H](CCC(N)=O)C(=O)O`, the Potency result in experiment [1] was “inactive”. Moreover, the compound was classed as inactive in experiment [3] and in experiment [4].
Regarding `C[C@H]1C[C@H](O)c2ccsc2S1(=O)=O`, the Potency result in experiment [1] was “inactive”. Further, the compound was classed as inactive in experiment [3] and in experiment [4].
Consider `COCCc1ccccn1`, for which the Potency entry in experiment [1] and in experiment [2] was “inactive” throughout. In experiment [4], the compound was called inactive.
For the compound `COCCc1ccc(OCC2CO2)cc1` (centres undefined), the Potency result in experiment [1] and in experiment [2] was “inactive” throughout. Also, in experiment [4], the outcome was inactive.
Take `COC(=O)C1=C(C)NC(COC(N)=O)=C(C(=O)OC(C)C)C1c1cccc(Cl)c1Cl` (centres undefined): the Potency result in experiment [1] and in experiment [2] was “inactive” throughout. Further, the compound was called inactive in experiment [4].
`COC(=O)/C=C(/C)N`: in experiment [1], the Potency result was “inactive”. The compound was classed as inactive in experiment [3] and in experiment [4].
For `OCCCc1ccccc1`, the Potency entry in experiment [1] and in experiment [2] was “inactive” in each case. In experiment [4], the compound was classed as inactive.
Take `O=P(O)(O)OCC(O)CO` (centres undefined): the Potency entry in experiment [1] is “inactive”. Moreover, the result in experiment [3] and in experiment [4] was inactive.
With `COc1cc2c(cc1OC)CN(C(=O)[C@H](C)N[C@@H](CCc1ccccc1)C(=O)O)[C@H](C(=O)O)C2`, the Potency result in experiment [1] and in experiment [2] was “inactive” throughout. Besides, the call in experiment [4] was inactive.
For the compound `Oc1ccccc1`, the Potency result in experiment [1] was “inactive”. In addition, the result in experiment [3] and in experiment [4] was inactive.
Regarding `[O-][n+]1cccc(/C(Cl)=N/OC[C@@H](O)CN2CCCCC2)c1`, in experiment [1], the Potency result is “inactive”. Besides, the result in experiment [3] and in experiment [4] was inactive.
As for `N#Cc1cc(NC(=O)C(=O)O)c(Cl)c(NC(=O)C(=O)O)c1`, the Potency entry in experiment [1] and in experiment [2] was “inactive” throughout. Also, in experiment [4], the compound was called inactive.
Take `Cc1cccc(C)c1NC(=O)c1ccc(N)cc1`: the Potency entry in experiment [1] was “inactive”. Besides, the compound was called inactive in experiment [3] and in experiment [4].
For the compound `COc1cc(/C=C/C(N)=O)cc(OC)c1OC`, the Potency entry in experiment [1] and in experiment [2] was “inactive” throughout. In experiment [4], the compound was called inactive.
With `C[N+]1(CC2COC(c3ccccc3)(c3ccccc3)O2)CCCCC1` (centres undefined), in experiment [1], the Potency entry was “inactive”. The result in experiment [3] and in experiment [4] was inactive.
